Results: ChEMBL document CHEMBL3988442, “University of Dundee, Small-Polar-MMV Screening Library” (2021)
Screen size: about 69,000 compounds; about 950 (1.4%) showed an effect of 50% or more. This is one part of a sample in which strong results are shown more often than they occur.

System: Mycobacterium tuberculosis
Test: Cornell M. t heat shock assay; also: in the data most compounds retested in dose-response had high values
Format: functional, organism-based
Design: dose or concentration left out as unconfirmed

Compound | Percent Effect [%]
Cc1nc(C(C)NC(=O)NCc2nccn2CC(C)C)cs1 (centres undefined) | 0.1192
COc1ccc(N2CCN(C(=O)Cn3nccc3C)CC2(C)C)cc1 | 16.6
CC(C1CCN(Cc2ccccc2OC(F)F)CC1)N1CCOCC1 (centres undefined) | 90.2
CCc1ccc(CN2CCC3(CC2)CC(N2CCN(C)CC2)CO3)cc1.O=C(O)C(F)(F)F (centres undefined) | 2.884
CC(C)CCOCCNC(=O)Nc1cc(C(F)(F)F)c[nH]c1=O | 62.92
CN1CCN(CC2CN(CC3CC3)Cc3nccn3C2)CC1.O=C(O)C(F)(F)F.O=C(O)C(F)(F)F.O=C(O)C(F)(F)F (centres undefined) | -11.65
CCS(=O)(=O)Nc1cnn(Cc2cccc(Cl)c2)c1 | 69.75
C=C(C)COc1cccc(CNCc2nc3ccccc3c(=O)[nH]2)c1 | 22.25
COc1ccc(CNCC(C)Oc2ccccn2)cc1.Cl (centres undefined) | -11.53
CC(C)NC(=O)c1nc2c(s1)CCCN2Cc1ccccc1 | 16.22
Cc1cccc(CN2CC[C@H]3[C@H]2CCN3Cc2cnn(C)c2)n1.O=C(O)C(F)(F)F.O=C(O)C(F)(F)F.O=C(O)C(F)(F)F | -12.06
COc1cccc(-c2nc(CNCCCn3cccn3)cs2)c1 | 37.34
Clc1ccc(COCC2CCN(Cc3ccccn3)CC2)cc1.O=C(O)C(=O)O | 53.14
Cl.NC(=O)CCc1cccc(C2CCNCC2)n1 | 3.085
CN(C)[C@@H]1CCN(C(=O)c2ccccn2)[C@H]1Cc1cnn(C)c1 | 76.59
Cn1cc(CNC2CCCOc3c(Cl)cccc32)cn1 (centres undefined) | 12.93
Cc1ccc(CN2CCC3(CC2)CN(c2ccccc2)C(=O)CO3)o1.O=C(O)C(F)(F)F | -15.41
c1ccc(Oc2ncccc2CNCc2ccccn2)cc1 | 69.15
O=C1CCNc2ncc(-c3cccc(Cl)c3)cc2CN1C1CC1 | 61.09
CCN1CCC2(CC1)OCCN2C(=O)c1ccc(OC)c(Cl)c1.Cl | 7.471
CCn1nc(C)c(CNC(=O)c2nnc3ccc(OC)cc3n2)c1C | -6.041
CC(C)C(=O)N(C)Cc1nc(N2CCCC2)ncc1-c1ccncc1.Cl | 19.59
Cc1nc(CN2C[C@@H]3CN(C(=O)c4cccn4C)C[C@@H]3C2)cs1.O=C(O)C(F)(F)F | -44.62
CCn1c(CN(C)C)nnc1C1CCN(c2ccnc(C)c2)CC1 | 105.5

Compound | Percent Effect [%]
CCn1ccnc1CN1CCN(CCC(=O)NC2CCCCC2)CC1 | 24.85
Cc1noc(C)c1CN1CCN(C(=O)CCn2cncn2)CC1 | -3.616
CN(CCO)C[C@@H]1CN(C2CCN(c3ccccc3Cl)CC2)C[C@@H]1CO | 81.68
CC(c1ccccn1)N(C)Cc1cccc(C(=O)Nc2nccn2C)c1 (centres undefined) | 74
COCCn1cnnc1CNc1cc(C)nc2c(C)c(C)nn12 | 44.3
COc1nccnc1-c1cccc(-c2ccn(CC3COCCO3)n2)c1 (centres undefined) | -10.15
O=C(O)C(F)(F)F.O=C(O)C(F)(F)F.c1cncc(-c2ccc3c(c2)CCC32CCN(Cc3nccs3)CC2)c1 | 74.6
CCN1CCOCC12CCN(c1cnccn1)CC2.O=C(O)C(F)(F)F | -4.677
COc1ccc(NC(=O)CCc2c(C)nc3cc(O)nn3c2C)cn1 | 61.44
Cc1ccc(CN[C@@H]2COC[C@H]2Cc2cc(C)no2)cc1.O=C(O)CC(O)(CC(=O)O)C(=O)O | 0.5554
CCCc1ccc(N2CCN(Cc3nc4ccccc4n3C)CC2)cc1 | 103
Cn1cc(-c2cnc(N3CCOCC3)nc2)cc1C(=O)NCCO.O=C(O)C(F)(F)F | 10.75
CC1(C(=O)N2CCOCC2)CN(Cc2ccccc2F)CCO1 (centres undefined) | 10.07
O=C(NCc1ccccn1)[C@@]12CCO[C@@H]1CCN(C1CCCC1)C2.O=C(O)C(F)(F)F.O=C(O)C(F)(F)F | 40.27
Cc1nc(CO[C@@H]2CN(Cc3ccccn3)[C@@H]3COC[C@@H]32)cs1 | -33.39
CCOC(=O)CNC(=O)c1cccnc1Oc1ccc(Cl)cc1 | -21.74
CNc1cc(C2CN(Cc3csc(C)n3)CCO2)nc(C)n1 (centres undefined) | -32.62
CCn1cc(N2Cc3nc(N(C)C)ncc3C2=O)cn1 | 8.315
Cc1nc(C2CCN(Cc3ncc[nH]3)CC2)no1.O=CO | -19.83
Cc1nc(CN2C(=O)CCC23CCN(Cc2cccn2C)CC3)cs1.O=C(O)C(F)(F)F.O=C(O)C(F)(F)F | -21.2
CNC(=O)[C@H]1C[C@@H]2CCN(c3nnc(C)s3)C[C@@H]2O1.O=C(O)C(F)(F)F | 0.7881
Cc1nc(CN2C(=O)COC3(CCN(C)CC3)C2C)cs1.O=C(O)C(F)(F)F (centres undefined) | -6.14
CCOC1COC2(CCN(CC3CC3)CC2)C1.O=C(O)C(F)(F)F (centres undefined) | -11.36
COc1ccc(CNC(C)Cn2cccn2)cc1OC (centres undefined) | -13.02

Compound | Percent Effect [%]
O=C(CCc1ccsc1)NCC1CCN(C2CC2)C1 (centres undefined) | -16.29
CC(=O)N1N=C(c2ccccc2)OC1C(=O)NCCc1cccc(Cl)c1 (centres undefined) | -5.794
N#Cc1ccc(C(=O)N2CC[C@H]3[C@@H]2CCC(=O)N3c2cccnc2)cc1.O=C(O)C(F)(F)F | 0.7242
Fc1ccc(CNCCn2cccn2)cc1F | -1.295
c1cncc(-c2ccc3c(c2)CCC32CCNCC2)c1 | 88.51
CC(C)c1nnc2n1CC(CNCc1ccncc1)CC2 (centres undefined) | 107
O=C(c1ccco1)N1C(CO)[C@]2(O)CC[C@H]1CC2 (some centres undefined) | 34.52
CCCc1cc(=O)n(CC(N)=O)c(-n2nc(C)cc2C)n1 | 28.09
CCOc1ccc(CNCC(O)c2ccccc2)cc1Cl.Cl (centres undefined) | 35.2
Cc1nc(-n2nc(-c3cccs3)cc2N)[nH]c(=O)c1C | 103.7
CN(C)Cc1cncc2c1CCN(Cc1ccoc1)C2.Cl.Cl.Cl | -10.16
O=C(c1ccc(-c2cccc3c2CCNC3)o1)N1CCCCC1 | 37.05
CC(C)c1nc(N2CCC(N3CCCCCC3)CC2)c2cnn(C)c2n1 | 94.23
O=C(NC[C@H]1OC[C@@H]2CCN(Cc3ccco3)C[C@@H]21)c1ccnnc1.O=C(O)C(F)(F)F | -10.06
Cc1cc(NC(=O)Cn2nc(C)c(C#N)c2N)ccc1Br | -21.12
CN1CCN(C(=O)c2csnn2)c2ccccc21 | -18.09
COCCC(=O)Nc1nccn1Cc1ccc(Br)cc1 | 102.5
CC1CCC(N2Cc3nc(N)ncc3C2=O)CC1 (centres undefined) | 7.341
Nc1nc(CN2CCCC2Cn2cncn2)nc2ccccc12 (centres undefined) | -4.506
COc1ccc(Cl)cc1C(C(=O)O)N(C)Cc1ccon1 (centres undefined) | -13.11
O=C(CNC(=O)c1ccoc1)NCCOc1ccc2c(c1)CCC2 | 12.38
CNC(=O)N1C[C@H]2C[C@H](C(=O)Nc3cccnc3)[C@@H](C1)O2.O=C(O)C(F)(F)F | -3.973
Cn1cc(C(=O)N2CC[C@@H]3[C@@H]2CCN3Cc2cccc(F)c2)cn1.O=C(O)C(F)(F)F | 6.285
CN(C)C(=O)CC1CC2(CCN(CC3CC3)CC2)Oc2ccccc21.O=C(O)C(F)(F)F (centres undefined) | 11.01

Compound | Percent Effect [%]
Cc1cc(NC2CCN(Cc3ccccn3)CC2)n2nc(C)c(C)c2n1 | 3.704
CCOC1COC2(CCN(Cc3ccc(F)cc3)CC2)C1.O=C(O)C(F)(F)F (centres undefined) | -14.13
Cn1cccc1C(=O)N1CC[C@@H]2[C@@H]1CC(=O)N2CCN1CCOCC1.O=C(O)C(F)(F)F | -25.84
Cc1ncc(CNC(C)(C)CO)c2cc(C(=O)c3ccc(Br)cc3)oc12 | 39.89
O=C(O)C(F)(F)F.O=C(O)C(F)(F)F.O=C1[C@H]2CN(Cc3ccccn3)C[C@H]2CN1c1ccsc1 | -8.069
CCNC(=O)c1cn(C(C)(C)C)c2ncccc12 | 35.45
CCc1ccc(CN2CCCn3c(nc(Cn4ccnc4)cc3=O)C2)o1.O=C(O)C(F)(F)F.O=C(O)C(F)(F)F | -19.48
O=C(O)C(F)(F)F.O=C1COC2(CCN(C(=O)c3ccoc3)CC2)CN1Cc1ccccn1 | -25.96
CCS(=O)(=O)N1CC[C@H]2CO[C@H](CN(C)C)[C@H]2C1.O=C(O)C(F)(F)F | -39.84
CCC(CN1CCCC1)NC(=O)C1(c2cccc(F)c2)CC1.O=C(O)CC(O)(CC(=O)O)C(=O)O (centres undefined) | -3.287
Cc1ccc(Nc2nccc(C3CCN(C(=O)CN)C3)n2)nc1.Cl (centres undefined) | -1.968
Cc1cc(NC2CCCN(Cc3ccc(F)cc3)C2)n2nc(C)cc2n1 (centres undefined) | 55.79
COc1ncc(C2(O)CCN(Cc3ccc(F)c(F)c3)CC2)c(OC)n1.Cl | 2.429
CC(=O)N1[C@H](CN(C)C)C[C@@H]2CN(C(=O)c3cncc(C)c3)CC[C@@H]21.O=C(O)C(F)(F)F.O=C(O)C(F)(F)F | -6.193
CC(C)Cc1cc(C(=O)NC(C)(C)c2nnc(N)s2)n(C)n1 | 18.34
OCc1csc(N2CCCC(COc3cccc(F)c3)C2)n1 (centres undefined) | -18.57
Cl.Cl.O=C(NCc1cncc2c1CCN(C1CCOCC1)C2)c1ccco1 | 7.016
CN(C)Cc1cc(C2CCCCN2S(=O)(=O)Cc2ccccc2)nn1C.Cl (centres undefined) | -25.85
Cc1cccc(CN2C[C@@H](C)[C@@]3(CCN(CC(=O)N(C)C)C3=O)C2)c1.O=C(O)C(F)(F)F | -6.766
N#CCCN(Cc1cccnc1)C(=O)c1ccc(OCC2CC2)cc1 | 6.663
C1CN(CC2CC2)C(COCC2CC2)c2nnn(CC3CC3)c21.O=C(O)C(F)(F)F (centres undefined) | -14.94
COc1ccccc1NC(=O)N1CCCC1c1ccco1 (centres undefined) | 40.09
